Compound activity from PubChem BioAssay.
Shown are actives, neighbours in structure and some others; about 12% of the full set was active somewhere.
G9a block: G9a (human) methyltransferase inhibition; Q96KQ7; G9a H3K9 monomethylation, AlphaScreen, 2 h; Potency, µM (doses to about 102 µM), inactives show at the highest dose activity, negative = inhibition, most hits filed as inhibitors; hit rate 8.8% among 350,000; further: potency means the concentration at half of the fitted maximal effect; on the % scale 0 is the no-effect control and ±100 the full control effect; nearly all actives have a fitted effect of over 75% in size
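Compounds were preincubated with 20 nM G9a for 15 min, after which biotinylated H3K9 peptide (500 nM) and SAM (20 uM) started a 2 h room-temperature reaction. Monomethylated product was quantified by antibody-based AlphaScreen chemiluminescence.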
JMJD2A Tudor: blocks the human JMJD2A Tudor domain; AlphaScreen JMJD2A-Tudor / H3K4me3 peptide binding; Potency, µM (series often up to 114 µM), for inactives: at the top dose activity change, negative = inhibition, usual class: inhibitors; hit rate 4.4% among 390,000; further: potency means the concentration at half of the fitted maximal effect; on the % scale 0 is the no-effect control and ±100 the full control effect; nearly all actives have a fitted effect of over 50% in size
Target sequence (O75164 whole entry, looked up, the tested form may be a part): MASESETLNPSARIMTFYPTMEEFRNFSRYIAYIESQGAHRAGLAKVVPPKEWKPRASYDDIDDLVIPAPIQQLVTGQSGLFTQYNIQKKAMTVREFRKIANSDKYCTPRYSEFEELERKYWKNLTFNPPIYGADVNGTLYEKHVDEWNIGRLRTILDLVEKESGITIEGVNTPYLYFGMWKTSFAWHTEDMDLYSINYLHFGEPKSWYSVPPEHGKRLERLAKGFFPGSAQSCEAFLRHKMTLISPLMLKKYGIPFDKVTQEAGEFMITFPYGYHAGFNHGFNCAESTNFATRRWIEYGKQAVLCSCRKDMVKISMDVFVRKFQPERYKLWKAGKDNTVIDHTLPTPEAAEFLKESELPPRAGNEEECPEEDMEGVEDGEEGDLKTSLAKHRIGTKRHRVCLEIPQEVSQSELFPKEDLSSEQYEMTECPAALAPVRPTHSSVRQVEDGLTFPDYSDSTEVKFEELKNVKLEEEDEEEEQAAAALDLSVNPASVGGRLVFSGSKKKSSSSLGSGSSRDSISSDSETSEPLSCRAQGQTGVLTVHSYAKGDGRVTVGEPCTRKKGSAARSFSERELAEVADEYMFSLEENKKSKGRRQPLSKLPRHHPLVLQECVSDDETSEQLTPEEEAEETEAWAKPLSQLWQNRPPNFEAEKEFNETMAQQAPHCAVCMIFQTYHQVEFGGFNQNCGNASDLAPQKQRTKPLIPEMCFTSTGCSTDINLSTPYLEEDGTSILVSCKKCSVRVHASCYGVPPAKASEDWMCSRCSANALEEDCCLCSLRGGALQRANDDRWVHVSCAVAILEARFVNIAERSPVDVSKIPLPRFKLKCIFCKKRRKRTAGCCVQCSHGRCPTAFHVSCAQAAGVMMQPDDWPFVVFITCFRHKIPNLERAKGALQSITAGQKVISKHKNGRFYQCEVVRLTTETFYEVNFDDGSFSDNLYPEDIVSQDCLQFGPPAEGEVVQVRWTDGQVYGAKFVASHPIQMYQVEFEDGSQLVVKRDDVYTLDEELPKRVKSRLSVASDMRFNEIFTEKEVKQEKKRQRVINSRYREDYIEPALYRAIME
PLK1 PBD inh: PLK1 (human) polo-box domain binding inhibition | AID 720504 | hit rate 2.8% among 360,000 | Plk1 PBD binding of FITC phosphopeptide, fluorescence polarization | Potency, µM, for inactives: max response, negative = inhibition, usual class: inhibitors; further: potency means the concentration at half of the fitted maximal effect; series mostly up to about 57 µM; on the % scale 0 is the no-effect control and ±100 the full control effect; nearly all actives have a fitted effect of over 65% in size
HP1b chromo inh: blocks HP1-beta chromodomain binding to methylated histone tails | P83916 | AID 540317 | Potency, µM (series often up to 114 µM), for inactives: at the highest dose activity change, negative = inhibition, usual class: inhibitors | hit rate 0.56% among 390,000 | AlphaScreen HP1-beta / biotin-H3K9me3 peptide binding; further: potency means the concentration at half of the fitted maximal effect; nearly all actives have a fitted effect of over 70% in size
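AlphaScreen: HP1-beta (50 nM) preformed 30 min with biotin-H3(1-18)K9me3 peptide (50 nM) in PBS pH 7.4, 0.01% Tween-20. Compound added for 30 min at RT, then streptavidin donor/nickel chelate acceptor beads (10 ug/mL) for 30 min.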
BAZ2B inh: inhibitors of human BAZ2B bromodomain; Q9UIF8; AlphaScreen BAZ2B-H3K14Ac peptide displacement; Potency, µM (series often up to 114 µM), for the others: at the top dose activity change, negative = inhibition, hits mostly inhibitors; hit rate 4.4% among 360,000; AID 504333; further: potency means the concentration at half of the fitted maximal effect; on the % scale 0 is the no-effect control and ±100 the full control effect; nearly all actives have a fitted effect of over 60% in size
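AlphaScreen luminescence quantifies BAZ2B engagement of H3K14Ac peptide; the protein and biotinylated peptide are both at 50 nM final, buffer PBS pH 7.4 with 0.01% Tween-20, all steps at room temperature.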
PI5P4Ka inh: PI5P4K alpha (human) kinase inhibition | PI5P4Kalpha enzyme, ADP-Glo luminescence, 60 min; hits give low values | max response, % | hit rate 1.2% among 330,000; active means max response of -50% or lower; inconclusive means between -30% and -50%; inactive means -30% or higher; further: value at the top dose of about 77 µM; on the % scale 0 is the no-effect control and ±100 the full control effect
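Single end-point luminescence (ADP-Glo) quantified ADP from PI5P4Kalpha turnover; ATP 5 microM final, 1 h at RT, 0.1% CHAPS and 0.28 mM EGTA in HEPES pH 7.4.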
TbPYK inh: Trypanosoma brucei pyruvate kinase inhibition, cherry-pick confirmation; Potency, µM (titrated, usually from 76.9 µM), for the others: at the highest dose activity change, negative = inhibition, usual class: inhibitors; recombinant TbPYK, Kinase-Glo ATP luminescence; shares compounds with PLK1 PBD inh; hit rate 67% among 890; further: potency means the concentration at half of the fitted maximal effect; on the % scale 0 is the no-effect control and ±100 the full control effect; nearly all actives have a fitted effect of over 70% in size
TbPYK ADP-Glo: orthogonal confirmation of Trypanosoma brucei pyruvate kinase inhibitors; hit rate 62% among 890; shares compounds with PLK1 PBD inh; Potency, µM (top dose mostly 76.9 µM), without a hit: at the highest dose activity change, negative = inhibition, most hits filed as inhibitors; recombinant TbPYK, ADP-Glo luminescence, 60 min; AID 720584; further: potency means the concentration at half of the fitted maximal effect; on the % scale 0 is the no-effect control and ±100 the full control effect; nearly all actives have a fitted effect of over 75% in size
Starred values were filed as active, the others as inactive; ? = inconclusive; / = no result shown; [ ] = another dose, or the depositor's remark. Unless noted, the call rests on the fitted dose curve; in most records, active means well fitted curve in the direction sought with a large enough effect; inconclusive means small, poorly fitted or top-dose-only effect, or another doubt; inactive means no such curve, though single readings can be large; an effect the other way counts as inactive or inconclusive.

SMILES	G9a block	JMJD2A Tudor	PLK1 PBD inh	HP1b chromo inh	BAZ2B inh	PI5P4Ka inh	TbPYK inh	TbPYK ADP-Glo
Cc1ccc(NC(=O)c2cc(N3C(=O)C=CC3=O)ccc2N2CCOCC2)cc1	1µM*	11µM*	3µM*	?	?	-63*	10µM*	11µM*
NC(=O)c1c(N)sc2c1CCCCC2	8.9µM*	?	?	18µM*	5%	?	?	?
CN1CCN(C(=O)c2sc(=S)n(-c3ccccc3)c2N)CC1	?	100µM*	1.5µM*	?	-7%	?	0.63µM*	0.89µM*
CC1=C(C(N)=O)C(c2ccccc2[N+](=O)[O-])n2ncnc2N1 (stereo not drawn)	28µM*	40µM*	8.4µM*	?	-1%	-4	25µM*	?
O=c1cc(N2CCNCC2)oc2c(-c3ccccc3)cccc12	12%[59 µM]	/	/	/	/	/	/	/
CCC12CN3CC(CC)(CN(C1)C3c1cccc(OC)c1O)C2=O (stereo not drawn)	9%[59 µM]	-11%	/	25%	-16%	/	/	/
O=C1C=CC(=O)N1CCNc1ncc(C(F)(F)F)cc1Cl	2.5µM*	?	2.7µM*	-1%	-30%	-18	1.3µM*	4µM*
COc1cc(NC(=O)C2=CC(c3ccc(F)cc3)=NS(=O)(=O)N2C)cc(OC)c1OC	-36%[59 µM]	1%	/	50%	3%	/	/	/
COc1ccccc1N1CCN(c2nc3ccc(C(=O)c4ccccc4)cc3n3c(C)nnc23)CC1	?	-4%	/	36%	-17%	/	/	/
O=C(O)c1ccccc1-c1ccc(C=c2sc3nc4cc(Br)cnc4n3c2=O)o1	/	/	?	/	/	-89*	14µM*	16µM*
CC(C)N1CCC1(C)C(=O)Nc1ccccc1OC(F)F (stereo not drawn)	/	/	0%	/	/	8	/	/
C=Cc1ccc2c(c1)N(C)C(=C)S2	8.9µM*	?	?	-6%	-26%	-25	11µM*	4µM*
CC1(C)Cc2c(c(N3CCOCC3)nc3sc(C(=O)N4CCCCC4)c(N)c23)CO1	4.5µM*	?	?	27%	-36%	-20	0.4µM*	2.5µM*
Cc1ccc2nc(CN3CCN(C(=O)Nc4cccc(C)c4C)CC3)oc2c1	?	0%	/	26%	-3%	/	/	/
COc1ccccc1N1CSC2=C(C#N)C(c3ccc(SC)cc3)CC(=O)N2C1 (stereo not drawn)	2.2µM*	18µM*	19µM*	22µM*	50µM*	-83*	2.5µM*	2.2µM*
COc1ccc(N(CC(=O)N2CCN(c3cccc(C)c3C)CC2)S(=O)(=O)c2c(C)noc2C)cc1	22%	-24%	1%	28%	-18%	6	/	/
CCc1cccc(NC(=O)CSc2nc3ccccc3nc2N2CCCCC2)c1	61%[59 µM]	49%	/	116%	51%	/	/	/
CCc1ccc(OCC2c3cc(OC)c(OC)cc3CCN2C(=S)NC)cc1 (stereo not drawn)	?	?	-13%	-22%	?	5	/	/
COc1ccc(CCNC(=O)C(=O)NCCC2CCCCN2S(=O)(=O)c2ccccc2)cc1 (stereo not drawn)	-17%	-6%	-9%	30%	-8%	0	/	/
COc1ccc(C(=O)NCCn2ccc3ccccc32)cc1	-6%[59 µM]	-8%	-7%	39%	5%	1	/	/
CCn1c2ccccc2c2cc(NC(=O)COC(=O)c3ccc(O)cc3)ccc21	?	-23%	1%	13%	-20%	1	/	/
CCOc1ccc(C(=O)N2CCN(S(=O)(=O)c3cccs3)CC2)c(OCC)c1	/	-18%	-5%	24%	6%	-3	/	/
CCN1CCN(c2cc(C)c3cc(NC(=S)N(C)Cc4ccccc4)ccc3n2)CC1	?	?	3%	13%	-33%	-3	/	/
CCCCC1(C)OC(=O)C(=Cc2ccc(-c3ccc(Cl)c(C(=O)O)c3)o2)C(=O)O1 (stereo not drawn)	/	-7%	4.2µM*	28%	-32%	-26	16µM*	32µM*
NC(=O)NC(CC(=O)NCCc1ccc(S(N)(=O)=O)cc1)c1ccccc1Cl (stereo not drawn)	-9%	5%	7%	27%	0%	10	/	/
SMILES	G9a block	JMJD2A Tudor	PLK1 PBD inh	HP1b chromo inh	BAZ2B inh	PI5P4Ka inh	TbPYK inh	TbPYK ADP-Glo
Cc1c(N2C(=O)/C(=C\c3ccccc3O)SC2=S)c(=O)n(-c2ccccc2)n1C	1.8µM*	18µM*	1.7µM*	?	-30%	?	4.5µM*	7.9µM*
O=c1cc(C(F)(F)F)[nH]c(=S)n1-c1ccccc1	8.9µM*	79µM*	?	?	-26%	-29	14µM*	11µM*
COc1ccc(NC2CC(=O)N(c3ccccc3)C2=O)cc1 (stereo not drawn)	-10%	-6%	-5%	18%	9%	-4	/	/
COc1ccc(C(=O)[C@@H]2CC[C@](C)(C(=O)O)C2(C)C)cc1	22%[2.33 µM]	-10%	9%	40%	-3%	-2	/	/
O=C1NC(=S)CN1c1ccccc1	11µM*	13µM*	27µM*	?	-21%	-59*	?	?
O=C(N/N=C/c1ccc(N2CCOCC2)o1)c1cccc([N+](=O)[O-])c1	10µM*	?	?	-2%	-28%	-3	?	32µM*
CCCCOc1ccc(NC(=O)CCSc2nccn2C)cc1	11µM*	3.2µM*	-1%	-10%	?	0	2µM*	2.2µM*
Cc1ccc(-n2ncc3c(N4CCC(Cc5ccccc5)CC4)ncnc32)cc1	11%[59 µM]	17%	/	21%	-4%	/	/	/
Cc1ccc2c(c1)sc[n+]2Cc1ccccc1	?	28µM*	3µM*	21%	71µM*	/	-20%	?
COc1ccc2c(c1)C(=O)Cc1ccccc1O2	/	1%	-18%	30%	/	0	/	/
Oc1ccc(Br)cc1-c1cc(-c2ccccc2)n[nH]1	6%[59 µM]	-7%[11.4 µM]	-6%	69%	-1%	2	/	/
Cn1nnnc1Sc1ncnc2scc(-c3cccc(C#N)c3)c12	/	-8%	/	/	/	/	/	/
COc1ccc(C=C2CCc3ccccc3C2=O)cc1	/	/	4%	/	/	?	25µM*	12%
COc1cc(/C=C2/SC(=S)N(C)C2=O)ccc1OC(=O)c1ccco1	-1%[59 µM]	-24%	25%	8%	?	1	/	/
c1ccc(CN2CCC3CC2c2cc(N4CCOCC4)ccc23)cc1 (stereo not drawn)	/	-21%	-6%	30%	/	-2	/	/
CCCNC(=O)C1(C)CCN(C(=O)c2c(F)ccc(C)c2F)C1 (stereo not drawn)	/	/	-7%	/	/	9	/	/
